# The list is not random: actives were taken first. Their share in the collection is about 19%.
# SW480 rerep: DNA re-replication induction in SW480 cells; SW480 DNA re-replication, Hoechst DNA content imaging, 48 h; Potency, µM (doses to about 46.1 µM), for inactives: at the highest dose re-replication activation, most hits filed as activators; hit rate 1.8% among 340,000; AID 624297; also: potency is read from the fitted curve at half-maximal effect; % of control where 0% means no effect; nearly all actives have a fitted effect of over 55% in size
#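 Treated cells incubate 48 hr (37 C, 5% CO2), are stained 40 min with Hoechst, and nuclear fluorescence is enumerated; a rise in nuclei with high DNA signal marks re-replication.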
# Chronic BCR inh: blocks chronic active B-cell receptor signaling; ABC-DLBCL IkBa-CBG/CBR reporter, luminescence ratio, 4 h; Potency, µM (series often up to 46.1 µM), for inactives: at the highest dose activity change, negative = inhibition, actives largely listed as inhibitors; hit rate 0.05% among 340,000; active = well fitted inhibition curve with a large enough effect in the signal ratio, with a control signal flat, not every such curve was filed as active; inconclusive = small, poorly fitted or top-dose-only effect, or effect the other way, or a change in a side signal; the % refers to the signal ratio;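 also: potency is read from the fitted curve at half-maximal effect; plate controls were basal doxycycline-induced cells for no effect and cells given 10 µM MG132 for full effect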
#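 TMD8 ABC-DLBCL cells carrying doxycycline-inducible green luciferase fused to IkappaBalpha plus unfused red luciferase were exposed to compounds (up to 46 uM) for 4 hrs at 37C. Activity came from the overlap-corrected green/red luminescence ratio.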
# IL-1B inflam inh: inflammasome signaling inhibition, IL-1 beta readout. THP-1 LPS/ATP IL-1B secretion, AlphaLISA, 16 h; hits give low values. activity change, % at 57.5 µM. hit rate 4.7% among 360,000. AID 743279; in the data active = activity change below about -50%; inconclusive = mostly about -30% to -49%; also: % is scaled to controls: 0 for no effect and ±100 for the full control effect
#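 Secreted IL-1B measured by AlphaLISA bead assay after 16 h compound exposure of THP-1 cells; compounds (final up to 57.5 uM) added 1 h before LPS (250 ng/mL) and ATP (1.25 mM) stimulation; lower signal means less secretion.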
# TDP1 cell noCPT: qHTS for Inhibitors of human tyrosyl-DNA phosphodiesterase 1 (TDP1): qHTS in cells in absence of CPT | DT40 Tdp1-/- hTDP1 cells, no CPT, ATP luminescence, 48 h | Potency, µM (top dose mostly 46.2 µM), inactives show top-dose activity change, negative = growth inhibition, actives largely listed as inhibitors | hit rate 15% among 420,000 | AID 686978, 2013; also: potency is read from the fitted curve at half-maximal effect; % is scaled to controls: 0 for no effect and ±100 for the full control effect; nearly all actives have a fitted effect of over 55% in size
#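 Growth kinetics read by CellTiter-Glo luminescence after ≥48 hr at 37 °C. Cells: DT40 Tdp1-/- stably carrying human TDP1, 400 per well, compound exposure in the absence of CPT (DMSO vehicle).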
# TDP1 cell CPT: growth inhibition of DT40 Tdp1-/-;hTDP1 cells with camptothecin (screen for TDP1 inhibitors) | AID 686979 | chicken DT40 Tdp1-/-;hTDP1 cells + 20 nM CPT, ATP luminescence, 48 h | hit rate 12% among 420,000 | Potency, µM (highest dose often 46.2 µM), inactives show top-dose activity change, negative = growth inhibition, most hits filed as inhibitors; also: potency is read from the fitted curve at half-maximal effect; % is scaled to controls: 0 for no effect and ±100 for the full control effect; nearly all actives have a fitted effect of over 55% in size
#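 Chicken DT40 Tdp1-/- cells complemented with human TDP1, 400 cells/well, exposed to compounds plus 20 nM camptothecin for at least 48 h at 37 C; viability read as ATP content by CellTiter-Glo luminescence.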
# MCF10A rereplic: inducers of DNA re-replication in MCF 10A breast cells | Potency, µM (highest dose often 46.1 µM), inactives show top-dose activity, positive = re-replication, actives largely listed as activators | AID 624296 | hit rate 2.9% among 350,000 | MCF 10A DNA re-replication, Hoechst nuclear intensity, 48 h; also: potency is read from the fitted curve at half-maximal effect; % of control where 0% means no effect; nearly all actives have a fitted effect of over 50% in size
# Numbers without * were called inactive; i = inactive; ? = inconclusive; · = not tested or not shown. Unless noted, calls follow the shape of the dose curve; as a rule, active = well fitted curve in the direction sought with a large enough effect; inconclusive = small, poorly fitted or top-dose-only effect, or another doubt; inactive = no such curve, though single readings can be large; an effect the other way counts as inactive or inconclusive.
SMILES,SW480 rerep,Chronic BCR inh,IL-1B inflam inh,TDP1 cell noCPT,TDP1 cell CPT,MCF10A rereplic
CCOc1ccccc1CNC(=O)CCn1cccn1,·,·,·,-9%,-18%,·
COc1cc2c(NC3CCN(C)CC3)nc(N3CCCN(C)CC3)nc2cc1OCC1CCNCC1,·,·,·,-14%,-4%,·
Cc1ccc(N=C2NC(=O)/C(=C/c3cccn3C)S2)cc1C,?,?,20,9.2µM*,21µM*,15µM*
CCOC(=O)C(CC)n1nnc2sc(-c3ccccc3)cc2c1=O (stereo not given),·,·,·,15µM*,26µM*,·
COc1ccc(CN2CCN(Cc3c[nH]c4ccccc34)CC2)cc1,?,0%,·,13µM*,6.5µM*,1%
COc1ccc(N(CC(=O)N/N=C(\C)CCc2ccccc2)S(=O)(=O)c2ccc(C)cc2)cc1,4%,-1%,-19,6%,2%,0%
CC(C)Cn1c(/C=C/c2ccccc2)nc2ccccc21,5%,-1%,-66*,?,?,8%
CC(=O)N/N=C/c1cc(C(C)C)cc(/C=N/NC(C)=O)c1O,15µM*,-5%,26,?,?,18µM*
COc1cccc(CNc2nc3cc(-c4ccsc4)sc3c(=O)n2C)c1OC,·,·,6,?,?,·
Cc1ccc(N/C(N)=N/c2nc(C)cc(C)n2)cc1,?,?,-18,21µM*,15µM*,?
CC1CN(Cc2ccco2)C(=S)NC1=O (stereo not given),-9%,·,2,-3%,8%,-4%
CC(C)C(=O)N1CCC(c2nc(-c3ccc(S(=O)(=O)N4CCCC4)cc3)no2)CC1,-5%,1%,14,?,?,1%
COc1ccc(C(N)=O)cc1NC(=O)CC(O)(C(F)(F)F)C(F)(F)F,-1%,8%,?,?,15µM*,-3%
COc1ccc(C(=O)NCC(c2ccc3c(c2)OCO3)N2CCN(C)CC2)cc1OC (stereo not given),·,·,·,-10%,-13%,·
CCOc1ccc(S(=O)(=O)N2CCCCC2)cc1NC(=O)Cc1ccsc1,-4%,0%,15,?,?,3%
O=C(C1c2ccccc2Oc2ccccc21)N1CCN(c2ccc(Cl)cc2)CC1,-7%,2%,?,15µM*,?,?
CCC1CCCCN1C(=O)c1ccc([N+](=O)[O-])o1 (stereo not given),93%,4%,-20,-20%,?,18µM*
CCN(CC)CCCNc1nc(-n2nc(C)cc2C)nc2sc3c(c12)CC(C)(C)OC3,?,?,-57*,?,?,4%
Cc1cccc(NC(=S)N/N=C/c2cccn2Cc2ccc(F)cc2)c1,13%,0%,7,16µM*,?,8.2µM*
O=C(CN1CCCCC1)Nc1cc(Cl)ccc1Cl,-2%,3%,-16,-21%,?,12%
COc1cccc(N2CC(NC(=O)C3CC3)CC2=O)c1 (stereo not given),·,-23%,·,1%,10%,·
CC(=O)N(Cc1ccc(F)cc1)Cc1nc2ccccc2c(=O)[nH]1,-2%,-20%,33,?,?,0%
C=CCOC(=O)C1=C(C)NC(=S)C(C#N)(CC=C)C1c1ccccc1Cl (stereo not given),16%,-4%,0,?,?,1%
CCOC(=O)c1cn2nc(-c3ccc(OCC)cc3)cc2nc1C1CCN(C(=O)OC(C)(C)C)CC1,0%,-1%,-1,16µM*,?,?
Fc1cc(F)c2ncc3c(-c4ccccc4)nn(-c4cccc(Cl)c4)c3c2c1,·,·,·,-2%,-9%,·
SMILES,SW480 rerep,Chronic BCR inh,IL-1B inflam inh,TDP1 cell noCPT,TDP1 cell CPT,MCF10A rereplic
Cn1cc(-c2nc3cnc(Oc4ccccc4)nc3n(C)c2=O)c2ccccc21,·,·,·,6%,3%,·
CC1CCc2cc(F)ccc2N1C(=O)c1ccc2c(c1)OCO2 (stereo not given),-4%,-2%,-1,15µM*,?,11%
Fc1ccc(-n2nc(-c3ccccc3)c3cnc4ccccc4c32)cc1Cl,·,·,·,-10%,-1%,·
CC(=O)Nc1cc(-c2ccccc2CN(C)C)cn2c(-c3ccc(F)c(Cl)c3)cnc12,·,·,-17,?,?,·
CCCCN1C(=O)N(C)C2C1N(C)C(=O)N2CCCC (stereo not given),-1%,?,4,-14%,2%,1%
N#C/C(=C\c1ccc(O)c(Br)c1)C(=O)NCc1ccccc1,8.2µM*,?,28,-18%,-19%,21µM*
O=C(NCC1CCCO1)c1cc([N+](=O)[O-])ccc1N1CCC(Cc2ccccc2)CC1 (stereo not given),-24%,1%,-12,23µM*,?,13%
CCc1cccc(NC(=O)c2sc3nc[nH]c(=O)c3c2C)c1,·,·,·,21µM*,?,·
COC(=O)c1cc(CNC(=O)c2ccccc2OC)cc(NC(=O)c2ccccc2F)c1,·,·,·,16µM*,21µM*,·
O=c1cc(CSc2nc3ccccc3[nH]2)c2ccccc2[nH]1,-5%,?,1,-7%,0%,3%
CC(=O)Nc1ccc(N=Nc2ccc(O)cc2)cc1,10%,6%,?,?,15µM*,?
Cc1ccc(NC(=O)CSc2nnc(-c3cc(C)[nH]n3)n2N)c(C)c1,0%,-1%,-12,3%,7%,-7%
CC1(C)S[C@@H]2[C@H](NC(=O)C(NC(=O)N3CCNC3=O)c3ccccc3)C(=O)N2[C@H]1C(=O)O (stereo not given in full),-2%,0%,-6,4%,7%,-12%
Cc1nc2sc(C(=O)N(C)Cc3ccccc3)c(NC(=O)c3ccccc3)c2c(C)c1Cl,·,·,·,16µM*,?,·
Nc1ccc(C(=O)O)cc1S(=O)(=O)O,-55%,-13%,12,5.8µM*,?,-6%
CCOC(=O)c1c(-c2ccccc2Cl)csc1NC(=O)c1cc(S(=O)(=O)N2CCOCC2)ccc1C,16%,0%,i,7.3µM*,10µM*,?
COc1ccccc1C(=O)Nc1ccc(OCC(=O)N2CC(C)CC(C)C2)cc1 (stereo not given),7%,3%,-6,?,?,-4%
COc1cccc(CN2CCCC(C(=O)Nc3ccc(-c4cscn4)cc3)C2)c1 (stereo not given),?,-12%,0,?,?,1%
COc1ccc(Cl)cc1NC(=O)CN(C)C(=O)c1cn2ccccc2n1,13µM*,1%,41,?,?,?
Fc1ccc(Br)cc1C1C=C(c2ccc(Br)cc2)Nc2nnnn21 (stereo not given),·,10%,·,23µM*,?,·
c1ccc(COc2ccc(OCCCCN3CCCC3)cc2)cc1,3%,-3%,-7,23µM*,?,?

# Source: PubChem BioAssay
